Compound activity from PubChem.
SENP7 block: SENP7 protease inhibition; actives 1.5% (n = 330,000); recombinant SENP7, Z-RLRGG-aminoluciferin luminescence, 40 min; Q9BQF6; inhibition, % at 5 µM;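 active = inhibition above about 50% at the single test dose, limit read from the data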;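 note: plate controls were DMSO with enzyme for no effect and no enzyme buffer wells for full effect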
SENP6 inh: inhibitors of human SENP6 protease. Q9GZR1. inhibition, % at 10 µM. actives 1.8% (n = 330,000). Recombinant SENP6 catalytic domain, aminoluciferin luminescence;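 active = inhibition above about 50% at the single tested dose, limit read from the data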;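 note: plate controls were DMSO wells with enzyme for no effect and DMSO wells lacking enzyme for full effect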
SENP8 block-1: SENP8 protease inhibition; purified SENP8, Z-RLRGG-aminoluciferin cleavage, luminescence; inhibition, % at 10 µM; Q96LD8; AID 2540; actives 1.2% (n = 330,000); in the data active = inhibition above about 50%
Target sequence (Q96LD8 whole entry, looked up): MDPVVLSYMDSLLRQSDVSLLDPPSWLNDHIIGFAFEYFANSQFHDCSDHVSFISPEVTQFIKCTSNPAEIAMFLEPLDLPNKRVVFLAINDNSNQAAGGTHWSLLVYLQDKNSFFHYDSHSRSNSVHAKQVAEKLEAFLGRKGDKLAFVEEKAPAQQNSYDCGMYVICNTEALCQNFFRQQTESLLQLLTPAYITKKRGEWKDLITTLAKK
SENP8 block-2: SENP8 (human) protease inhibition; inhibition, % at 20 µM; recombinant SENP8, Nedd8 substrate fluorescence; actives 0.64% (n = 360,000); Q96LD8; in the data active = inhibition mostly above about 40%, no sharp cut-off; inactive = mostly below about 27%
HSP90 refold inh: blocks HSP90-mediated luciferase refolding in reticulocyte lysate | Rabbit reticulocyte lysate, luciferase refolding luminescence, 3 h | inhibition, % at 5.6 µM | actives 0.91% (n = 290,000);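 active = inhibition above the screen-wide mean plus 3 SD, computed separately per campaign, cut at about 16% in these data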;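 note: 0% = DMSO wells and 100% = 60 µM geldanamycin wells; inhibitors lower the luminescence because luciferase stays unfolded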
SENP8 conf: confirmation of human SENP8 protease inhibitors; inhibition, % at 12.5 µM; Recombinant SENP8, Z-RLRGG-aminoluciferin luminescence, 60 min; actives 40% (n = 6,200); shares compounds with SENP7 block;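 active = mean inhibition across replicates above about 50%, limit read from the data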
SENP6 confirm: confirmation of human SENP6 protease inhibitors | inhibition, % at 12.5 µM | recombinant SENP6, Z-RLRGG-aminoluciferin luminescence | shares compounds with SENP7 block | actives 58% (n = 6,200) | AID 488915
SENP7 confirm: confirmation of human SENP7 protease inhibitors; shares compounds with SENP7 block; recombinant SENP7, Z-RLRGG-aminoluciferin luminescence, 40 min; inhibition, % at 12.5 µM; actives 69% (n = 6,200)
Casp3 SENP sel: inhibits human caspase-3 in SENP selectivity test | shares compounds with SENP7 block | purified caspase-3, Z-DEVD-aminoluciferin luminescence, 60 min | inhibition, % at 12.5 µM | actives 60% (n = 6,200) | AID 488918;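 active = mean inhibition above about 50%, limit read from the data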;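 note: plate controls were enzyme with DMSO for no effect and wells without caspase-3 for full effect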
Target sequence (P42574 28-227 limits assumed): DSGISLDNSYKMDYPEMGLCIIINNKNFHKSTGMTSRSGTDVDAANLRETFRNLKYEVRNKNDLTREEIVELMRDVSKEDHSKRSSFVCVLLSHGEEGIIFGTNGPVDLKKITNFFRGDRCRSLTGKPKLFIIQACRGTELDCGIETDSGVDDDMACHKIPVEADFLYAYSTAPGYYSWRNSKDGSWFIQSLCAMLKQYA
SENP luc ctr: luminescence interference (SENP counter-screen) | inhibition, % at 12.5 µM | Pre-incubated SENP8/Z-RLRGG-aminoluciferin, luciferase luminescence interference | AID 488919 | shares compounds with SENP7 block | actives 39% (n = 6,200);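 active = mean inhibition above about 50% when retested at one dose, limit read from the data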;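 note: plate controls were DMSO wells with completed reaction for no effect and substrate without enzyme for full effect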
* marks the source's active call; other numbers are inactive results; i = inactive; / = no result given. In the library only some 2.7% were active in any assay of this set; here they are far more common.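 Rule for the calls, unless noted: active = mean inhibition above about 50% in the one-dose retest (limit read from the data); inactive = the rest.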

SMILES	SENP7 block	SENP6 inh	SENP8 block-1	SENP8 block-2	HSP90 refold inh	SENP8 conf	SENP6 confirm	SENP7 confirm	Casp3 SENP sel	SENP luc ctr
Cc1ccsc1C(=O)Nc1ccc(C(=O)O)cc1	86*	-49	79*	20	0	-13	78*	95*	96*	81*
Cn1nnc(NC(=O)c2cccc(F)c2)n1	6	51*	-3	5	-2	-3	-4	-3	9	8
CC(O)CNCCNCc1c(OCc2ccccc2)ccc2ccccc12 (stereo not drawn)	6	-17	-3	14	-2	/	/	/	/	/
CC[C@@H](C)C(NC(=O)OC(C)(C)C)c1cn([C@@H](Cc2ccc(O)cc2)C(=O)N2CCN(C(=O)OC(C)(C)C)CC2)nn1 (stereo partly drawn)	33	82*	48	3	12	-1	-5	0	6	7
COc1ccc2nc(NC(=O)c3c(C)noc3C)sc2c1	83*	78*	73*	i	/	83*	81*	97*	88*	65*
COc1cc(CN(CC(C)C)S(=O)(=O)c2ccccc2Br)cc(OC)c1	-2	/	/	1	/	/	/	/	/	/
N/C(=N\OC(=O)c1ccc2ccccc2c1)c1ccccc1Cl	78*	73*	68*	0	0	82*	81*	94*	71*	83*
CCOC(=O)c1csc(-c2sccc2Br)n1	98*	94*	94*	23	2	96*	98*	102*	97*	93*
Cc1ccc(C(=O)/C=C/C(=O)c2ccc(C)cc2)cc1	11	-13	0	16	-4	/	/	/	/	/
O=C(O)COc1ccc(/C=N/NC(=O)c2ccc(-c3csc(Nc4ccc(Cl)cc4)n3)cc2)cc1	/	/	/	-454	-3	/	/	/	/	/
Cc1cc(=O)[nH]c(N/N=C/c2sccc2C)n1	56*	64*	23	2	3	41	39	79*	81*	49
O=[N+]([O-])c1cccc(N=Nc2ccc(O)cc2O)c1	/	/	/	37	/	/	/	/	/	/
CC(C)(C)c1cc[n+](C2=C([O-])c3ccccc3C(=O)/C2=N\S(=O)(=O)c2ccccc2)cc1	15	66*	42	48*	16*	41	72*	43	7	1
CN(C)S(=O)(=O)c1ccc(/C(O)=C2/C(=O)C(=O)N(Cc3cccnc3)C2c2cccs2)cc1 (stereo not drawn)	-3	-18	-6	2	4	/	/	/	/	/
Cc1occc1C(=O)N/N=C/c1ccccc1[N+](=O)[O-]	73*	56*	37	8	1	47	47	85*	84*	32
O=C(O)c1cccc(Nc2ncnc3sccc23)c1	86*	91*	80*	-19	-1	92*	91*	100*	64*	88*
CCN1CCN(CCn2c(=S)[nH]c3ccccc3c2=O)CC1	5	-2	1	20	0	/	/	/	/	/
C=C(C)c1cccc(C(C)(C)NC(=O)NCc2ccc(OC)cc2)c1	-2	8	-1	-1	0	/	/	/	/	/
CCOc1ccc2nc(NC(=O)Nc3cccs3)sc2c1	40	68*	57*	-5	-4	51*	61*	82*	32	38
O=C(CCOc1ccccc1)Nc1ccccc1[N+](=O)[O-]	3	12	-2	15	0	/	/	/	/	/
Cc1cccc(N/C=C/C(=O)c2cccs2)c1C	94*	95*	95*	-22	4	11	99*	102*	95*	95*
COc1nc(C)ccc1-c1noc(-c2ccccn2)n1	53*	48	23	2	12	45	51*	86*	83*	25
Cc1ccc(NC(=O)c2ccccc2O)cc1	41	53*	28	-83	7	55*	51*	78*	61*	66*
O=C(Nc1ccc(C(=O)N2CCCC2)cc1)c1ccccc1F	77*	69*	58*	5	1	66*	68*	91*	93*	78*
